Bioassay records (PubChem)
SW480 rereplic – induces DNA re-replication in SW480 colon adenocarcinoma cells; Potency, µM (titrated, usually from 46.1 µM), usual class: activators; AID 624297; SW480 DNA re-replication, Hoechst DNA content imaging, 48 h; 340,000 compounds, 1.8% hits; further: nearly all actives have a fitted effect of over 55% in size
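Readout is total intensity of Hoechst-stained nuclei, excited at 405 nm and collected at 500-530 nm. Compound treatment lasted 48 hr at 37 C in 5% CO2 before staining.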
KB-3-1 cytotox – KB-3-1 parental cell cytotoxicity; AID 1347075; 400,000 compounds, 1.4% hits; Potency, µM (highest dose often 46.1 µM), hits mostly cytotoxic; KB-3-1 viability, CellTiter-Glo ATP luminescence, 72 h; further: nearly all actives have a fitted effect of over 60% in size
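Multi-concentration cytotoxicity screen in KB-3-1 cells grown in DMEM lacking phenol red with 10% FBS. After 72 h at 37 °C with compound, ATP-dependent luminescence was recorded.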
MCF10A rerep – inducers of DNA re-replication in MCF 10A breast cells. MCF 10A DNA re-replication, Hoechst nuclear intensity, 48 h. Potency, µM (titrated, usually from 46.1 µM), hits mostly activators. 350,000 compounds, 2.9% hits. AID 624296; further: nearly all actives have a fitted effect of over 50% in size
KB-V1 MDR tox – kills drug-selected multidrug resistant KB-V1 cells. KB-V1 MDR cells viability, CellTiter-Glo, 72 h. Potency, µM (doses to about 46.1 µM), hits mostly cytotoxic. 400,000 compounds, 3.4% hits; further: nearly all actives have a fitted effect of over 60% in size
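qHTS viability screen in drug-selected KB-V1 MDR cells: 72 h compound treatment at 37 degrees C, ATP luminescence end point.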
ELG1 DNA repair – inhibitors of ELG1-dependent DNA repair in HEK293T cells; HEK293T ELG1-luciferase reporter, luminescence, 16 h; DNA damage induced by 5-fluorouridine; Potency, µM (doses to about 46.1 µM), usual class: inhibitors; 330,000 compounds, 2.3% hits; AID 504467; further: nearly all actives have a fitted effect of over 55% in size
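Quantitative HTS, concentration-response format. 2,000 cells/well co-treated with 5-fluorouridine and compound, 16 hr in 5% CO2 at 37 °C; ONE-Glo luminescence read after 30 min.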
Of the large screens only hits and unclear results are named; the others gave an inactive call. In the library only some 8.1% were active in any assay of this set; here they are far more common. The call rests on the fitted dose curve; in most records, active means well fitted curve in the direction sought with a large enough effect; inconclusive means small, poorly fitted or top-dose-only effect, or another doubt; inactive means no such curve, though single readings can be large; an effect the other way counts as inactive or inconclusive.

Cc1ccc(Nc2nc(-c3cccnc3)nc3ccccc23)cc1	SW480 rereplic 9.2µM, KB-3-1 cytotox inconclusive, MCF10A rerep 15µM, KB-V1 MDR tox inconclusive, ELG1 DNA repair inconclusive
CC(=O)OC[C@@H]1CN(Cc2cccc(C(F)(F)F)c2)C[C@H](n2cnc3c(NCc4ccco4)ncnc32)O1	none (no result: SW480 rereplic, MCF10A rerep, ELG1 DNA repair)
COc1ccc(C(CCNCc2ccc(N(C)C)cc2)c2ccccc2)cc1 (stereo not given)	SW480 rereplic 18.4µM, MCF10A rerep inconclusive, KB-V1 MDR tox inconclusive
CC(c1ccc(N(C)C)cc1)c1ccnc2ccccc12 (stereo not given)	KB-3-1 cytotox inconclusive (no result: SW480 rereplic, MCF10A rerep, ELG1 DNA repair)
N#CC1=C(N)NC(SCC(=O)O)=C(C#N)C12CCCC2	KB-V1 MDR tox inconclusive
O=C(Nc1cc(Cl)ccc1Cl)N1CCN(C(=O)Nc2cc(Cl)ccc2Cl)CC1	KB-V1 MDR tox 15µM (no result: ELG1 DNA repair)
CCc1ccccc1NC(=O)C(CC)Sc1nc2cc3c(cc2c(=O)n1Cc1ccco1)OCO3 (stereo not given)	SW480 rereplic 14.6µM, KB-3-1 cytotox inconclusive, MCF10A rerep 6.51µM, KB-V1 MDR tox 3.66µM
Cc1cn2c(=O)cc(COc3ccccc3NC(=O)c3ccc(Cl)cc3)nc2s1	none (no result: SW480 rereplic, MCF10A rerep, ELG1 DNA repair)
CSc1c2c([nH]c(=O)c1C#N)-c1ccccc1CC2	none (no result: SW480 rereplic, MCF10A rerep, ELG1 DNA repair)
COCCNC(=O)c1cc(-c2ccc(-c3ccccc3)cc2)nc2ccccc12	SW480 rereplic inconclusive, KB-3-1 cytotox 20.6µM, MCF10A rerep inconclusive
Cc1c(Cl)cccc1NC(=S)NCCc1ccc(Cl)cc1	SW480 rereplic 13µM, KB-3-1 cytotox inconclusive
Cc1c(-c2ccc(F)cc2)nc(N)c(C#N)c1-c1ccco1	MCF10A rerep inconclusive
CN(Cc1c(F)cccc1Cl)C(=O)c1cccc(S(=O)(=O)NCc2ccccc2)c1	none
S=C(c1ccc(-c2ccccc2)cc1)N1CCOCC1	none
O=C1N(c2ccccc2C(F)(F)F)O[C@@]1(c1ccccc1)C1CCCC1	MCF10A rerep 16.4µM
CCc1sc(C(=O)N2CCc3cc(OC)c(OC)cc3C2CC(=O)O)cc1C (stereo not given)	none
O=[N+]([O-])c1ccccc1C=NNC(=S)NN=Cc1ccccc1[N+](=O)[O-]	SW480 rereplic 21µM, KB-3-1 cytotox inconclusive, MCF10A rerep 18µM, KB-V1 MDR tox inconclusive (no result: ELG1 DNA repair)
COc1ccc(NC(=O)c2cc3n(n2)C(C(F)(F)F)CC(c2ccc4c(c2)OCO4)N3)cc1OC (stereo not given)	SW480 rereplic inconclusive, KB-V1 MDR tox 16.4µM, ELG1 DNA repair inconclusive
CCOc1ccccc1NC(=O)c1ccccc1-c1nc(-c2ccccc2OC)no1	KB-3-1 cytotox inconclusive, MCF10A rerep inconclusive, KB-V1 MDR tox inconclusive, ELG1 DNA repair 18.4µM
CCOC(=O)C1(C)CCN1C(=O)c1cc(C)oc1C (stereo not given)	none (no result: SW480 rereplic, MCF10A rerep, ELG1 DNA repair)
CC1=C(C(=O)Nc2ccccc2)C(c2ccc(C)o2)n2c(s/c(=C/c3ccccc3)c2=O)=N1 (stereo not given)	MCF10A rerep 15µM, ELG1 DNA repair 21µM
O=C(NCc1ccc(Cl)cc1)c1cnc2sc(N3CCOCC3)nn2c1=O	none (no result: SW480 rereplic, MCF10A rerep, ELG1 DNA repair)
N=C1SCC(=O)N1c1ncc(Cc2cccc(Cl)c2)s1	SW480 rereplic inconclusive, MCF10A rerep 11.6µM, KB-V1 MDR tox inconclusive, ELG1 DNA repair inconclusive
Nc1cc(=O)[nH]c(=S)[nH]1	none (no result: SW480 rereplic, MCF10A rerep, ELG1 DNA repair)
Cc1c(O)c2c(c(C(=O)/C=C/c3ccccc3)c1O)OC(C)(C)C=C2	none (no result: SW480 rereplic, MCF10A rerep, ELG1 DNA repair)
CCCCC[C@H](C)N1C[C@H](COCc2ccccc2)Oc2cc(N3CC[C@H](N(C)C)C3)ccc2S1(=O)=O	KB-3-1 cytotox inconclusive, KB-V1 MDR tox 21µM (no result: SW480 rereplic, MCF10A rerep, ELG1 DNA repair)
CCC(=O)O[C@]1(C(=O)CCl)[C@@H](C)C[C@H]2[C@@H]3CCC4=CC(=O)C=C[C@]4(C)[C@@]3(F)[C@@H](O)C[C@@]21C	MCF10A rerep inconclusive, KB-V1 MDR tox inconclusive
COc1cccc(C(=O)NNC(=S)NC2CCCCC2)c1	KB-V1 MDR tox 23µM, ELG1 DNA repair inconclusive
Nn1c(SCc2c(F)cccc2F)nnc1-c1ccccn1	SW480 rereplic 7.3µM, ELG1 DNA repair inconclusive
Cc1ccc(-c2nnn3c2nc(NCC(C)c2ccccc2)c2ccccc23)cc1 (stereo not given)	none (no result: SW480 rereplic, MCF10A rerep, ELG1 DNA repair)
Cc1ccc(S(=O)(=O)N(C)C)cc1NC(=O)c1cncc(Br)c1	KB-3-1 cytotox inconclusive, MCF10A rerep inconclusive, KB-V1 MDR tox inconclusive, ELG1 DNA repair 15µM
